Compound activity (PubChem BioAssay)
FBPA Giardia inh = qHTS Assay for Inhibitors of Fructose-1,6-bisphosphate Aldolase from Giardia Lamblia; 0.71% of 290,000 active; Potency, µM (top dose mostly 59.6 µM), inactives show top-dose activity, negative = inhibition, actives largely listed as inhibitors; purified Giardia FBPA; further: potency means the concentration at half of the fitted maximal effect; on the % scale 0 is the no-effect control and ±100 the full control effect; nearly all actives have a fitted effect of over 55% in size
Target sequence (A8B2U2 whole entry, looked up): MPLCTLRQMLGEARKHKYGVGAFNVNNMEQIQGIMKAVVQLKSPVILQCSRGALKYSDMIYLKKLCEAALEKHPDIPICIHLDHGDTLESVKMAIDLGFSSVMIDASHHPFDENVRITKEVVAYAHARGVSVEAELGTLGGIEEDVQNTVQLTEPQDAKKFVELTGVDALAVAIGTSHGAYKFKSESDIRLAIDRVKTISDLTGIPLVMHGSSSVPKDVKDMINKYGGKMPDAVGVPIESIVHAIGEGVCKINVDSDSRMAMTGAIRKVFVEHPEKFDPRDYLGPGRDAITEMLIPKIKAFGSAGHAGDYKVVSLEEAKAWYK
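40 nM FBPA preincubated 10 min at RT with compound (up to 57.5 uM final), then substrate plus GAPDH/TPI/NAD/arsenate coupling and diaphorase/resazurin added. Fluorescence read after 20 min at RT, 525/598 nm.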
Tb PYK inh = qHTS of Trypanosoma Brucei Inhibitors. pyruvate kinase (Trypanosoma brucei), Q57TT1. TbPYK enzyme, Kinase-Glo Plus ATP luminescence, 45 min. Potency, µM (top dose mostly 76.8 µM), for inactives: top-dose activity, negative = inhibition, most hits filed as inhibitors. 0.12% of 410,000 active. AID 624173, 2012; further: potency means the concentration at half of the fitted maximal effect; on the % scale 0 is the no-effect control and ±100 the full control effect; nearly all actives have a fitted effect of over 50% in size
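ADP (130 uM final) triggers the TbPYK reaction after compound addition; incubation is 45 min at room temperature. Kinase-Glo Plus is then added and luminescence imaged. Normalized data are fitted to concentration-effect curves.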
LmPK inh = qHTS Assay for Inhibitors of Leishmania Mexicana Pyruvate Kinase (LmPK) | Q27686 | purified LmPK, Kinase-Glo ATP luminescence, 1 h | Potency, µM (highest dose often 57.5 µM), for the others: top-dose activity change, negative = inhibition, most hits filed as inhibitors | 0.37% of 290,000 active | AID 1721, 2009; further: potency means the concentration at half of the fitted maximal effect; on the % scale 0 is the no-effect control and ±100 the full control effect
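In 50 mM imidazole pH 7.2 with 7 mM MgCl2, LmPK (0.1 nM) turned over PEP (0.5 mM) and ADP (0.1 mM) for 1 h at room temperature. Luciferase read-out of ATP.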
Sm TGR block = qHTS Assay for the Inhibitors of Schistosoma Mansoni Peroxiredoxins. Potency, µM (series often up to 114 µM), inactives show at the top dose activity change, negative = inhibition, actives largely listed as inhibitors. 3% of 360,000 active. purified TGR, DTNB reduction, TNB absorbance 405 nm. Schistosoma mansoni thioredoxin glutathione reductase (TGR), Q962Y6; further: potency means the concentration at half of the fitted maximal effect; on the % scale 0 is the no-effect control and ±100 the full control effect; nearly all actives have a fitted effect of over 60% in size
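Kinetic colorimetric format: TGR-catalysed, NADPH-driven DTNB reduction monitored via TNB absorbance. Enzyme dispensed at 20 nM; compound exposure 15 min at room temperature before reaction start.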
Shiga inhibitor = A qHTS for Small Molecule Inhibitors of Shiga Toxin; Vero cells, Shiga toxin protein synthesis inhibition reporter; inhibition, % at 38.7 µM; AID 2315, 2010; 9.2% of 290,000 active; in the data active means inhibition mostly above about 28%, no sharp cut-off; inactive means mostly below about 43%; further: 0% is about no effect
Cycloheximide cs = Cycloheximide Counterscreen for Small Molecule Inhibitors of Shiga Toxin; cell reporter, cycloheximide protein synthesis inhibition counterscreen; max response, %; 12% of 300,000 active; AID 2314, 2010; in the data active means max response mostly above about 13%, no sharp cut-off; inactive means mostly below about 14%; further: read at 38.3 µM for the half of the compounds with a filed dose; 0% is about no effect
Numbers without * were called inactive; u = inconclusive; x = not tested or not shown; + = active, no number; ! = not confirmed by another sample; [ ] = dose if it differs, or a comment. This excerpt belongs to a sample that is enriched for hits. Unless noted, the call rests on the fitted dose curve; in most records, active means well fitted curve in the direction sought with a large enough effect; inconclusive means small, poorly fitted or top-dose-only effect, or another doubt; inactive means no such curve, though single readings can be large; an effect the other way counts as inactive or inconclusive.

SMILES	FBPA Giardia inh	Tb PYK inh	LmPK inh	Sm TGR block	Shiga inhibitor	Cycloheximide cs
N/C(=N\OC(=O)c1ccc([N+](=O)[O-])cc1Cl)c1ccccn1	21.1%	u	17.8µM*	u	32.4	14.0*
Cc1cccc(N2CCN(C(=O)c3noc4c3COc3ccc(C)cc3-4)CC2C)c1 (centres undefined)	13.8%	1.8%	0.0%	5.62µM*!	-0.6	-1.5
NCc1csc(Nc2ccc(C(=O)c3ccccc3)cc2)n1	x	-10.7%	x	x	x	x
C#CCOCCOCCOCCNc1nc(N2CCN(C(=O)CCCCCCCCCCNC(=O)Cn3cc(CCCCCN)nn3)CC2)nc(N2CCN(C(=O)CCCCCCCCCCNC(=O)[C@H]([C@@H](C)CC)n3cc(CCCCN=C(N)N)nn3)CC2)n1	x	3.0%	x	u	x	x
COc1ccc(C2NC(=O)NC(O)(C(F)(F)F)C2C(=O)c2ccccc2)cc1OC (centres undefined)	2.4%	-15.2%	7.6%	35.5µM*	36.5	10.1
Cn1cccc1Cc1nnc(SCC(=O)NCc2ccco2)n1CCc1ccccc1	0.0%	-11.8%	-5.1%	50.1µM*	14.8	-1.5
Cc1ccc(C=C2C=C(c3ccccc3)OC2=O)cc1	x	5.1%	x	x	x	x
O=c1c2cc(-c3ccccc3)sc2nc2n1CCC2	0.9%	x	-20.6%	1.2%	102.6*	47.0*
Cc1cccc(CC(=O)c2c[nH]c3ccccc23)c1	1.4%	3.2%	0.6%	7.3%	51.2*	16.5
O=C(CCC(=O)N1CCN(c2ccc(O)cc2)CC1)c1cccs1	-24.0%	-20.9%	-15.3%	56.2µM*	51.9*	30.5*
O=C(NC(=S)NCC1CCCO1)c1ccccc1F (centres undefined)	3.5%	-17.0%	-1.4%	-7.4%	43.4	25.8*
N#CCC(=N)N1CCN(c2ccccc2Cl)CC1	-0.9%	-11.3%	2.7%	1.5%	+	-0.9
COc1ccccc1/C=C/C(=O)OCC(=O)NC1CCS(=O)(=O)C1 (centres undefined)	x	1.3%	x	x	x	x
COc1ccccc1CNC(=O)CCS(=O)(=O)c1cccs1	3.2%	-3.1%	-3.6%	35.5µM*	32.5	9.1
Cc1[nH]c2ccccc2c1/C=C/c1nc2ccccc2c(=O)[nH]1	-9.5%	-3.8%	0.2%	9.5%	84.2*	52.7*
CS(=O)(=O)Nc1ccc(C(=O)Nc2ccc3c(c2)OCO3)cc1	0.1%	0.4%	-9.5%	-1.0%	52.6*	25.8*
COC(=O)[C@@]1(Cc2ccccc2)[C@H]2c3cc(C(=O)N(C)C)n(CCN4CNCC4=O)c3C[C@H]2CN1C(=O)c1ccccc1	-22.4%	x	x	x	x	x
O=C(CNc1cccc2ccccc12)N/N=C/C=C/c1ccco1	-4.1%	-4.9%	-5.3%	7.7%	-7.9	-4.0
CCCCc1oc2ccc(NS(C)(=O)=O)cc2c1C(=O)c1ccc(OCCCN(CCCC)CCCC)cc1	x	-8.0%	x	x	x	x
O=C(CSc1nc2nc(-c3cccs3)cc(C(F)(F)F)c2c(=O)[nH]1)C(F)(F)F	u	-4.4%	-1.0%	3.55µM*	-6.9	-6.2
COc1ccc(Oc2ccc(C(F)(F)F)cc2NC(=O)c2ccc(OC)cc2)cc1	-8.6%	1.1%	-2.2%	0.1%	-8.7	-2.2
O=C(Nc1ccc2nc(SCC(=O)N3CCCC3)sc2c1)c1cccc(Br)c1	x	0.0%	x	-0.4%	x	x
COc1ccc(CCNc2ncnc3c2cnn3-c2cc(Cl)ccc2C)cc1	x	6.4%	x	23.7%	x	x
CN(C(=O)c1ccccc1OCc1ccc(Cl)cc1)c1ccccc1	x	9.3%	-3.0%	5.5%	-19.4	0.7
CC(NC(=O)Cc1cc(F)cc(F)c1)C(=O)NC(C(=O)OC(C)(C)C)c1ccccc1 (centres undefined)	-4.6%	x	x	x	-8.1	0.5
SMILES	FBPA Giardia inh	Tb PYK inh	LmPK inh	Sm TGR block	Shiga inhibitor	Cycloheximide cs
Cc1cc(N2C(=O)C(=O)/C(=C(/O)c3ccc(F)cc3)C2c2cccc(Br)c2)no1 (centres undefined)	9.7%	1.2%	8.2%	6.9%	-3.0	1.3
COc1ccc2oc(C(=O)c3ccccc3)c(N)c2c1	x	3.3%	-2.3%	7.2%	135.4*	64.6*
O=c1[nH]c(-c2ccco2)nc2sc3c(c12)CCCC3	1.5%	-6.6%	-5.1%	-11.1%	91.0*	50.7*
COC(=O)C(C)N1C(=O)S/C(=C\c2cc(C)n(-c3ccccn3)c2C)C1=O (centres undefined)	u	-11.7%	-1.2%	-0.4%	90.2*	43.3*
Cc1ccc(C(=O)n2nc(C)c(S(=O)(=O)N3CCOCC3)c2C)cc1	x	3.7%	x	-12.0%	x	x
Cc1[nH]c(=O)c(C#N)cc1-c1csc(-c2ccccc2)n1	17.9%	-14.9%	-6.1%	-10.3%	-8.0	-2.8
CCC1=NN(C(=O)c2ccc(Cl)cc2)C(O)(c2ccccc2)C1 (centres undefined)	0.8%	5.8%	4.5%	8.1%	16.6	12.5
CC(=O)Nc1cc(C(=O)OCC(=O)c2ccc(Cl)cc2Cl)ccc1C	0.6%	11.7%	1.5%	4.3%	3.0	1.3
COC1OC(COC(=O)c2ccccc2)C(OC(=O)c2ccccc2)C1OC(=O)c1ccccc1 (centres undefined)	2.4%	-1.6%	1.1%	0.5%	-3.8	2.4
Cc1ccc(NC(=S)NC(=O)C2CCC2)cc1C	2.5%	4.2%	1.4%	u	101.0*	52.8*
Cc1cc2c(c3oc(=O)c4ccccc4c13)CN(Cc1ccc(F)cc1)CO2	x	0.5%	x	-2.8%	x	x
COC(=O)c1ccc(CSc2nnc(NCc3ccccc3)s2)o1	2.4%	-16.7%	10.0%	-4.2%	16.4	-3.0
NC(=O)c1cccnc1Nc1ccccc1F	-3.7%	-3.5%	3.2%	-4.2%	28.0*	28.9*
CCOC(=O)c1cnc(SCc2nc(N)nc(Nc3ccccc3OC)n2)nc1N	-19.4%	x	0.4%	-19.9%	-6.3	-1.9
CCOC(=O)c1cnc(SCc2nc(N)nc(Nc3ccc(C)cc3)n2)nc1N	-6.8%	8.0%	4.4%	2.9%	16.5	13.2*
Fc1ccc(-c2nc3ccncc3[nH]2)cc1	-5.5%	-19.3%	u	-19.2%	27.9	23.4*
c1ccc2c(c1)ncc1cccn12	-3.8%	-4.1%	4.0%	10.4%[11.4 µM]	-21.2	2.1
O=Cc1ccc(-c2ccccc2C(=O)O)o1	-2.9%	-7.5%	12.9%	0.2%	16.5	-3.5
C1=C(c2ccccc2)Nc2nnnn2C1c1cccs1 (centres undefined)	4.3%	-1.8%	2.8%	-30.1%	68.8*	15.7*
O=C(NN=Cc1ccccc1)NN=Cc1ccccc1	x	-4.1%	x	x	x	x
Cc1ccccc1OCC(=O)OCC(=O)c1ccc(OC(=O)c2ccccc2)cc1	1.7%	2.7%	2.8%	12.5%	18.2	-3.4
O=c1[nH]c(=O)n(-c2cccc(Cl)c2)c(O)c1/C=N/c1ccccn1	-2.1%	-9.4%	-1.9%	79.4µM*	-14.5	-3.2
COc1ccc2nc(/N=C(\N)NC(=O)C(C)(C)C)nc(C)c2c1	12.3%	4.7%	6.4%	9.5%	41.5*	30.3*
